# Assay results: the supplement of paper PMC3334620
# Over roughly 33,000 sequences, “E-score (-0.5 to 0.5)” has its median near -0.056; the highest 2% begin near 0.38. The entries come from a sample that favours the highest values as a whole.
# Target: Stb4 (UniProt P50104)
# Assay: PBM E-score (8-mer binding enrichment) (E-score (-0.5 to 0.5)); higher = stronger / more preferred TF binding
# Conditions: protein concentration: 200 nM; construct: GST-DNA-binding domain
# How it was run: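 Detection of bound protein used fluorescent anti-GST, with scans normalised by masliner. The proteins were GST-tagged yeast transcription factors applied at about 100-200 nM to universal all-10-mer Agilent arrays made double-stranded by primer extension. Each ungapped eight-base word, pooled with its reverse complement, was scored with an E-score from the Universal PBM Analysis Suite.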
# Chain of UniProt P50104 (P50104 whole entry): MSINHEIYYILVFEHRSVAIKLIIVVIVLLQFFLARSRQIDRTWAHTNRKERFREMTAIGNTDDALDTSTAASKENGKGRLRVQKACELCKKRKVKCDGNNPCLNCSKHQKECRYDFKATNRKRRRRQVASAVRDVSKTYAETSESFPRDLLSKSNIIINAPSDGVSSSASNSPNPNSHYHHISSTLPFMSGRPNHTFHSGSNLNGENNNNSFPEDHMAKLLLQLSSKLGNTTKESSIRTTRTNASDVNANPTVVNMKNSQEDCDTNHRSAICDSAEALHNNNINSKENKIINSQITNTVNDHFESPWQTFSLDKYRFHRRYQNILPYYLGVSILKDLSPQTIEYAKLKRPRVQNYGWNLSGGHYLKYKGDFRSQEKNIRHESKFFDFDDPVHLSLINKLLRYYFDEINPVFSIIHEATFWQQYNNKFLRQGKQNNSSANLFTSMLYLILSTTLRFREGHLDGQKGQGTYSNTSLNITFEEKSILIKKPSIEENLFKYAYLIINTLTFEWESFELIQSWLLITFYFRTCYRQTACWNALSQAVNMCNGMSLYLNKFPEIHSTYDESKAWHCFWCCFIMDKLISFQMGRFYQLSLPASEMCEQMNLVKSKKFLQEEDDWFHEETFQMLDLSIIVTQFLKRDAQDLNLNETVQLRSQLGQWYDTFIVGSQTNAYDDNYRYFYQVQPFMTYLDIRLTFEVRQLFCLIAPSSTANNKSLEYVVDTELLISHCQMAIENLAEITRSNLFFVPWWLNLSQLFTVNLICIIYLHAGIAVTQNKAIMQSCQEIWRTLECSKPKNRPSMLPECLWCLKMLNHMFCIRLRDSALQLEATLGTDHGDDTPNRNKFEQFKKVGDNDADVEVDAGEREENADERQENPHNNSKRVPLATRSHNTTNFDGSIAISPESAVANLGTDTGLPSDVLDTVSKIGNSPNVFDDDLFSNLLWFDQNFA
row,Sequence,PBM E-score
1,ACGAAACC,-0.0179
2,GAGAAATA,0.0451
3,CACTCGTC,0.0228
4,GCTGCCGA,0.378
5,CCTCTCCA,-0.309
6,AATGTCCC,0.169
7,TACTCAAA,-0.108
8,CGAGCACC,0.204
9,AATACCCA,-0.00809
10,ACGAGTTC,-0.00258
11,CTGAACTC,-0.175
12,TAACCCGA,0.385
13,AGTTTGGG,-0.172
14,CCGTGAAA,0.145
15,CGGAATCA,0.388
16,CCGGTAGA,0.264
17,CGGTGGCC,0.114
18,GGTCGGGA,0.368
19,GCGACGGA,0.245
20,GCCAAAGC,-0.121
21,ATAAGCGA,0.0555
22,ATCCGGTG,0.397
23,TCGAGGCA,-0.187
24,ATTAGCCC,-0.0135
25,CGTCTTGC,0.125

row,Sequence,PBM E-score
1,CTTAGAAG,-0.29
2,GCGTCGTA,0.0854
3,CAGGTGGA,-0.236
4,CCCGCAAC,0.228
5,ATGATCCC,0.157
6,CTCGGAAA,0.479
7,CAGCTCCA,-0.265
8,GCCCGAAA,0.276
9,ATTGGATC,-0.0271
10,ACGAGCGA,-0.402
11,GATCGGAC,0.392
12,ATCCCAAA,0.0397
13,CCGATAAG,0.269
14,GTTTCGTA,0.128
15,ATCCGCGA,0.247
16,CCGAACAA,0.425
17,CATTCAAA,0.048
18,ATCCTGCG,-0.117
19,CGTGCCAG,-0.186
20,AGTTCGGC,0.357
21,GCCCCGAA,0.31
22,AGGATAGA,-0.107
23,AGAATGGC,-0.0824
24,GGTTCGCA,0.0434
25,GTGTAAAA,-0.0759

row,Sequence,PBM E-score
1,AACTTCGG,0.408
2,CTCGGCAC,0.451
3,ATTAGAAT,-0.0347
4,CCGAACAG,0.4
5,ACCTCGTC,-0.0708
6,TCGGGACA,0.408
7,ATCACAAA,-0.149
8,ATTCGGCA,0.438
9,ATAGCTTA,-0.106
10,CCGAAAAA,0.434
11,ACCCGAGT,0.423
12,GAATCCGC,0.206
13,CGTTGAGC,-0.0224
14,CCGAGCGG,0.431
15,GATCCGAA,0.482
16,CCTTTCAA,-0.112
17,CCCGACGA,0.34
18,AAAAACCT,0.0896
19,AAATGCGT,-0.129
20,CCTCGGGC,0.288
21,ACCTTCCT,-0.342
22,AGTTCCAG,-0.136
23,GGGGACAA,0.109
24,CTCGAGCA,-0.0413
25,CCTCTTAA,-0.0505

row,Sequence,PBM E-score
1,CGGAAAAC,0.37
2,CGAGATGC,0.0535
3,ATGTCGGC,0.138
4,CCCCGACG,0.277
5,ACGAAATA,-0.111
6,TCCAACCA,-0.117
7,CCGAAATC,0.405
8,GGGATGTA,0.109
9,AGACCCGC,0.174
10,GTCATTTA,-0.171
11,ACGATCCG,0.399
12,TACGGAGA,0.0409
13,GAGGTTCA,0.012
14,ACGGATAC,0.407
15,CAGAATAA,-0.0851
16,AACATCCC,0.232
17,ACGCTTTG,0.035
18,CGACTTGA,-0.0925
19,GCTCGGAC,0.391
20,ACAAGAAC,0.101
21,ATGACCCA,-0.283
22,CCTCTTAC,-0.274
23,GTCCCGCA,0.213
24,AGGTTGGC,-0.205
25,AGACGGGA,0.174

row,Sequence,PBM E-score
1,AGGATGTA,-0.177
2,CGCTAGAA,-0.154
3,ACTTTCGG,0.416
4,AGGAAGCC,0.0867
5,ACTTCCGG,0.411
6,CGAGTAAA,0.143
7,CCAACTTC,-0.0561
8,CTTGCAGC,-0.153
9,GTATCCGA,0.487
10,CAATGTAA,0.112
11,AGATAAAC,0.00284
12,ATATAGCC,0.183
13,CGGATCAC,0.397
14,GTAACCGA,0.386
15,TCCCGACA,0.355
16,CCGGGAAA,0.33
17,AGCCCCAC,-0.0851
18,AGTTCTCG,0.0181
19,ACCGGACA,0.128
20,AGCGATAT,-0.172
21,GACGGAAA,0.36
22,GCATCGGA,0.359
23,ATTCCCGC,0.295
24,ACATCCTG,-0.0816
25,CTATCCCC,-0.0734

row,Sequence,PBM E-score
1,CTTACCGA,0.393
2,TTGCGAAA,0.116
3,ACGGATCT,0.28
4,GTAGCCGA,0.4
5,AGCCGAGC,0.448
6,GACCTGCC,0.0159
7,CTTCTGTC,-0.158
8,AGGCTCCC,-0.0221
9,CCGACTAA,0.29
10,GAGTACCC,0.0867
11,CAGGAAAA,-0.0586
12,GAAACGTC,0.0218
13,ATTTCCGA,0.47
14,AGATCCGG,0.366
15,ATTCCGGA,0.405
16,CCGATCCC,0.34
17,GACTAGCA,-0.114
18,AGTAGATA,-0.0337
19,CATCAACC,0.00345
20,GGGAAATA,0.157
21,CCTTAGTC,-0.155
22,ACCGAAAG,0.231
23,CAGGCGGC,0.067
24,ATATCCGC,0.389
25,TGCCACCA,-0.374

row,Sequence,PBM E-score
1,CCGAGTTC,0.396
2,CGTCTGAG,-0.171
3,TATCGGCA,0.326
4,TGCGAGCA,-0.165
5,CCGAGAAC,0.414
6,ACCTCCCT,-0.111
7,ACGTCCCT,-0.32
8,CCCCGAGC,0.371
9,GGCCCACC,0.0688
10,CAGGTGTA,-0.327
11,GCTCCCGA,0.41
12,ACTAGGGG,-0.0854
13,TCTAGTAA,-0.126
14,AGCCGATG,0.321
15,AAACTCGT,-0.228
16,GCACCCGA,0.434
17,CATCCAAA,-0.2
18,GAGCCGAA,0.423
19,AGTGATTG,-0.0135
20,CAGGCACA,-0.178
21,AGTCCGAC,0.11
22,ATCGGAAG,0.433
23,GTTCTGAA,-0.216
24,CGTGGCAC,-0.178
25,AATTTGCC,0.0997

row,Sequence,PBM E-score
1,CCGGTAAA,0.312
2,ATGCGAGC,-0.123
3,GCGAGTCC,-0.0651
4,TAGGATAA,-0.0915
5,GCCGAGGC,0.436
6,ACACAACC,-0.0108
7,CAAAATCA,-0.00631
8,TCGAGCCA,-0.204
9,CTGACTGA,-0.239
10,TGGATGAA,-0.185
11,CTCGAGTC,-0.0623
12,CGGAGACG,0.235
13,GATCCAAC,0.104
14,ACATCCCA,-0.0846
15,AATCCCGC,0.225
16,CCGCGGAA,0.352
17,CTCCGGAC,0.285
18,CAGGAATC,-0.0371
19,TTCCCAAA,-0.234
20,AGGCCTCG,0.221
21,ATCCGAAC,0.475
22,CTATCCCA,-0.135
23,GCCTCGGA,0.444
24,AATTTCGA,-0.152
25,TCGGATAA,0.487

row,Sequence,PBM E-score
1,CTCCCGAG,0.445
2,CATTTCCC,0.18
3,CACACATG,-0.15
4,GCAACGAC,0.0391
5,ACAAGGCT,-0.138
6,CCCGCTTA,0.0362
7,ATACATGA,-0.212
8,GTCAGCGA,-0.138
9,CGTTCCCC,-0.014
10,AACCGAAC,0.356
11,AACTTCCA,0.132
12,CGATCATC,0.0839
13,GAGTGATC,-0.021
14,CTCCGACA,0.227
15,AAAACTTT,0.0161
16,ACCGGAAT,0.294
17,CATCCGTA,0.329
18,CTCCCGGA,0.329
19,GAACCGAC,0.286
20,CTTTTCAC,-0.191
